# Experimental data from PubChem BioAssay (NCATS).
# Where “and” joins values, the source holds several entries; their conditions need not be identical. Equal values may be shown once. Records with an inconclusive call do not appear. Calls of active or inactive are those of the source. Calls follow the shape of the dose curve; as a rule, active = well fitted inhibition curve with a large enough effect; inconclusive = small, poorly fitted or top-dose-only effect; inactive = flat fitted curve, though single readings scatter.
# Assay: Primary qHTS for inhibitors of nuclear receptor binding SET domain protein 2 (NSD2) in an isogenic RCH-ACV NSD2 p.E1099K mutant (9B) (AID 1645876); also: nearly all actives have a fitted effect of over 70% in size
# Settings: RCH-ACV (leukaemia line) NSD2 E1099K (9B) viability, CellTiter-Glo, 72 h; series mostly up to 44.9 µM; activity change, negative = viability loss: at the top concentration
# % is scaled to controls: 0 for no effect and ±100 for the full control effect; potency is read from the fitted curve at half-maximal effect.
SMILES,"activity change, negative = viability loss",Potency,outcome
Cn1ccc(NC(=O)c2cc(Oc3ccc(C(=O)N4CCC4)c(F)c3)c3c(c2)OC(C)(C)C3)n1,-24.1% (inactive),,
C/C=C(/C)C(=O)O[C@@H]1C[C@@H](OC(=O)CC(C)C)C2(C)C3C(=O)C=C(C)C2C3C1(C)C (stereo partly drawn),-26.3% [at 17.3 µM] (inactive),,
CCC(C(C)O)n1ncn(-c2ccc(N3CCN(c4ccc(OCC5COC(Cn6cncn6)(c6ccc(F)cc6F)C5)cc4)CC3)cc2)c1=O (stereo not drawn),,2.05 µM (active),
CN1CCN(C2CCN(C(=O)Nc3cc(Oc4ccc(NC(=O)C5(C(=O)Nc6ccc(F)cc6)CC5)c(F)c4)ccn3)CC2)CC1,,6.49 µM (active) and 11.8 µM (active),
CC1(C)C2CCC(CO[C@@H]3O[C@H](CO[C@@H]4OC[C@](O)(CO)[C@H]4O)[C@@H](O)[C@H](O)[C@H]3O)C1C2 (stereo partly drawn),,,inactive [at 17.3 µM]
O[C@@](Cc1ncc(CC2(C(F)(F)F)CC2)[nH]1)(c1ccc(-n2cccn2)cc1)C(F)(F)F,,23 µM (active),
Nc1ncnc2c1nc(Cl)n2C1OC2COP(=O)(O)OC2C1O (stereo not drawn),,2.05 µM (active),
CN1CCN(c2ccc(Nc3cc(-c4cccc(-n5ccc6cc(C7CC7)cc(F)c6c5=O)c4CO)cn(C)c3=O)nc2)CC1,,20.6 µM (active),
